From PubChem BioAssay AID492949 (National Center for Advancing Translational Sciences (NCATS), 2010) come the findings set out here.

Results filed as inconclusive are left out. A call without a number means that no potency is given here. Active and inactive are the calls of the source. Calls follow the shape of the dose curve; as a rule, active = well fitted activation curve with a large enough effect; inconclusive = small, poorly fitted or top-dose-only effect; inactive = no such curve, though single readings can be large or run the other way.
Potency is read from the fitted curve at half-maximal effect.

The target in this assay is Relaxin receptor 1 (Homo sapiens) (UniProt Q9HBX9). The experiment in a line: qHTS Assay for Agonists of the Relaxin Receptor RXFP1: THP1 Hit Validation. Also: nearly all actives have a fitted effect of over 60% in size. Particulars: THP1-RXFP1 cells, cAMP TR-FRET, 30 min; series mostly up to 115 µM. Summed up: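 TR-FRET cAMP readout (signal falls as cAMP rises) in lysed RXFP1-transfected THP1 cells after 30 min compound treatment, 37C, PDE4 inhibitor present. EC50 from Hill equation, 0-100% set by buffer and 29 nM porcine relaxin.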
Sequence of Relaxin receptor 1 (Homo sapiens) (Q9HBX9 whole entry, looked up): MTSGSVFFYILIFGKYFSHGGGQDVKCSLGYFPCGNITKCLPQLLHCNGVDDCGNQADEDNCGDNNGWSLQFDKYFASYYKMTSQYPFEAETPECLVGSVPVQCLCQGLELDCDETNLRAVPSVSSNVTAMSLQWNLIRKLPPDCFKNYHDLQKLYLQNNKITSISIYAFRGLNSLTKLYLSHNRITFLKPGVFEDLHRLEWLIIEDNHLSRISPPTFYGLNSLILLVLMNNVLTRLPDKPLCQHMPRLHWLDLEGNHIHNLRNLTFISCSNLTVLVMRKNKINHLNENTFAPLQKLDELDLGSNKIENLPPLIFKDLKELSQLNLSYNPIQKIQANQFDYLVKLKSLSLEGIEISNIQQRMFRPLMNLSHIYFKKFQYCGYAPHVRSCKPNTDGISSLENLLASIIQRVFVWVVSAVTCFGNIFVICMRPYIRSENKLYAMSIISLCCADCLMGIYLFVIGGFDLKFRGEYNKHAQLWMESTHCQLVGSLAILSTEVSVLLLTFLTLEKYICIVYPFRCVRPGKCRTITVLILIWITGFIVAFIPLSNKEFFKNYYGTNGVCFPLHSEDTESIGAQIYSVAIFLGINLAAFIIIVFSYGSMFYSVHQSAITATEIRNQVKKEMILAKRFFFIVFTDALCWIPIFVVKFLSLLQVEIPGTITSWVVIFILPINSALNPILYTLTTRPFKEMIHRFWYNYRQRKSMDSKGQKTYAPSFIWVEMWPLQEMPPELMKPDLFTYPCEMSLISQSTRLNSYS
On to `O=C(Nc1ccccc1C(=O)N1CCN(c2ccccc2)CC1)c1ccco1`, for which the Potency result is “inactive”. The same measure for `COc1ccc(CN2C(=O)c3cccnc3C2=O)cc1S(=O)(=O)NC1CCCCC1C` (centres undefined): 27.5 µM (active); for `CCOC(=O)c1sc(NC(=O)CCc2ccc(OC)cc2)nc1C`: 17.3 µM (active); for `CCc1cc2cc3c(cc2nc1SCC(=O)Nc1nccs1)OCO3`: 21.8 µM (active).

As for `O=C(OCc1nc2ccsc2c(=O)[nH]1)c1cccc(S(=O)(=O)N2CCOCC2)c1`, the Potency was 43.6 µM (active).

In the case of `Cc1cc(NC(=O)c2ccccc2F)nc2c1c(=O)oc1ccccc12`, the Potency was 19.4 µM (active). With `Cc1ccc(-n2nnc3c(=O)n(CC(=O)NCC4CCCO4)cnc32)cc1` (centres undefined), the Potency is 15.5 µM (active). With `O=C(Nc1ccccc1C(=O)N1CCNCC1)c1ccco1`, the Potency entry is “inactive”. For the compound `Cc1ccc2[nH]c3c(=S)nc[nH]c3c2c1`, the Potency is 6.9 µM (active). With `Cc1cc(Br)c2nc3c(c(C(=O)O)c2c1)CCCCC3`, the Potency is 3.08 µM (active). Regarding `c1ccc(COn2nnc3ccccc32)c(COn2nnc3ccccc32)c1`, the Potency result is “inactive”. The same measure for `O=C(Cn1cnc2c(nnn2-c2ccc(F)cc2)c1=O)NCC1CCCO1` (centres undefined): 8.7 µM (active). `CC1CCCCN1C(=O)c1ccccc1NC(=O)c1ccco1` (centres undefined): the Potency entry is “inactive”. Regarding `O=S(=O)(c1cccc(-c2cn3cccnc3n2)c1)N1CCOCC1`, the Potency is 13.8 µM (active).

For the compound `CC1CCN(S(=O)(=O)c2ccc3nc(N4CCN(c5ccccc5)CC4)ccc3c2)CC1`, the Potency is 15.4 µM (active). `O=C(Nc1ccccc1C(=O)NCCc1ccccc1)c1ccco1`: the Potency entry is “inactive”. The value for `O=C(Nc1ccccc1C(=O)NCc1ccc(Cl)cc1)c1ccco1` was “inactive”.

`COc1ccc(OC)c(CNC(=O)C2CCN(C(=O)N(C)C)CC2)c1`: the Potency result was “inactive”.

On to `CCOC(=O)c1sc(=NC(=O)c2ccc(S(=O)(=O)N(C)c3ccccc3)cc2)n(C)c1C`, for which the Potency is 34.6 µM (active). The value for `CCOC(=O)CNC(=O)CSc1ccc2nnc(-c3cccnc3)n2n1` was “inactive”; that for `CCN(CC)CCCCCC(=O)Nc1ccccc1C(=O)Nc1ccccc1` was “inactive”. For `Cn1c(N)c(C(=O)CSc2nnc(NC3CCCCC3)s2)c(=O)n(C)c1=O`, the Potency result was “inactive”. For `O=C(Nc1ccccc1C(=O)NCc1ccco1)c1ccco1`, the Potency entry was “inactive”. For the compound `CC1C/C(=N\NC(N)=S)c2cc(Cl)ccc2S1` (centres undefined), the Potency entry is “inactive”. `COc1cccc(CNC(=O)c2ccc(CS(=O)Cc3ccc(C)cc3)o2)c1` (centres undefined): the Potency result was “inactive”. The same measure for `CC(=O)C1C(c2ccccc2)c2c(noc2C)CC1(C)O` (centres undefined): “inactive”. On to `CCCC(=O)Nc1ncnc2c1ncn2[C@@H]1O[C@@H]2OP(=O)(O)OC[C@H]2[C@H]1OC(=O)CCC`, for which the Potency is 0.69 µM (active). Regarding `COC(=O)C(C)Sc1ccc2nnc(-c3ccccc3)n2n1` (centres undefined), the Potency result was “inactive”.

Consider `CC(C)C(=O)Nc1ccc(Nc2ccccc2)cc1`, for which the Potency entry is “inactive”. For the compound `COc1ccc(CNC(=O)CN2C(=O)NC(C)(c3cccc(Br)c3)C2=O)cc1` (centres undefined), the Potency entry was “inactive”.

Consider `O=C(O)c1cc(-c2ccc(Br)s2)nc2ccccc12`, for which the Potency was 3.08 µM (active). The same measure for `CCC(=O)Nc1ccc(-n2nnnc2SCC(=O)NNC(=O)c2ccco2)cc1`: “inactive”; for `Cc1ccccc1NC(=O)CNc1ccccc1C(=O)NCc1ccco1`: “inactive”; for `CN(C)c1ccc2nc3c(=O)[nH]c(=O)nc-3n(CC(O)C(O)C(O)CO)c2c1` (centres undefined): “inactive”.

On to `O=C(O)CCSc1ccc2ccccc2n1`, for which the Potency is 19.4 µM (active). Consider `CCC1(C)Cc2c(sc3c2c2ncnn2c2nnc(SCC(=O)NCc4ccco4)n32)CO1` (centres undefined), for which the Potency is 11 µM (active).

Consider `O=C(Nc1ccccc1C(=O)Nc1ccccc1)c1ccco1`, for which the Potency entry was “inactive”. Take `Cc1cccc(-c2nnc(SCC(=O)NC3CC3)n2C)c1`: the Potency entry was “inactive”. As for `C=CCOc1c(Cl)cc(CNc2ccc(N(C)C)cc2)cc1OC`, the Potency result was “inactive”.
